From ChEMBL document CHEMBL4513216, “Probing the Open Global Health Chemical Diversity Library for Multistage-Active Starting Points for Next-Generation Antimalarials” (ACS Infect Dis, 2020)
The campaign covered roughly 69,000 compounds. About 8,600 (12%) showed an effect of 50% or more. For the sample, strong results were picked, then their nearest neighbours and some compounds at random.

Test system: Plasmodium berghei
Experiment: Screen against P. berghei liver stage (PbLuc), transformed with Luciferase, at 10uM
Format: functional, HepG2
Settings: tested at 10 uM

| Compound | INHIBITION |
| --- | --- |
| CC(=O)c1cc(CN2CCCC23CCN(c2ccccn2)CC3)cs1 | 12.7% |
| CCOCc1cncc2c1CCN(C(=O)c1cscn1)C2 | 62% |
| Cc1occc1C(=O)N1C[C@@H]2OCCN(CCN3CCCC3)[C@@H]2C1 | 66% |
| O=S(=O)(NCc1cccnc1OC1CCCC1)N1CCCCC1 | 21.9% |
| CSCC(C)NCc1ccc2[nH]c(C)c(C)c2c1 (stereo not drawn) | 76.9% |
| NS(=O)(=O)Cc1cccc(C(=O)N2CCCC(n3cccn3)C2)c1 (stereo not drawn) | 14.815% |
| CNc1ncccc1CN1CCN(C)CC(C(=O)N(C)C)C1 (stereo not drawn) | 0.696% |
| CCOC(=O)NCc1nn(CCN2CCCC2)c(=O)c2ccccc12 | 48.8% |
| CN(C)S(=O)(=O)N1CC[C@]2(O)CCN(c3cc(C#N)ccn3)C[C@@H]2C1 | 36.5% |
| Cc1nc(C2CCCN(C(=O)c3cccc4c3OCO4)C2)sc1C (stereo not drawn) | 40% |
| CCNC(=O)C1CCN(c2cc(-c3ccccc3)nc3ccnn23)C1 (stereo not drawn) | 33% |
| CCNC(=O)NC(c1ccc(C)cc1)c1cccc(S(C)(=O)=O)c1 (stereo not drawn) | 31.7% |
| CCc1cc(N2CCN3CCCCC3C2)n2nccc2n1 (stereo not drawn) | 30.9% |
| O=C(C1CCOC1)N1CCC(OCc2ccccc2)CC1 (stereo not drawn) | 33.9% |
| CC1CN(C)c2ccccc2CN1C(=O)c1cscn1 (stereo not drawn) | -4.15% |
| c1ccc(OCc2n[nH]c3c2CN(CC2CC2)C3)nc1 | -23.3% |
| CN(CCN1CCCC1=O)S(=O)(=O)CC1CCCC1 | 88% |
| CC(SCC(=O)N(C)CC(=O)NC1CC1)c1cc(F)ccc1F (stereo not drawn) | 49.3% |
| Cc1nn(C)cc1S(=O)(=O)NCC(c1ccccc1Cl)N1CCCC1 (stereo not drawn) | 13.5% |
| c1cc(-c2cn[nH]c2)ccc1CN1CCNCC1 | 14.6% |
| CCc1nnsc1C(=O)N1CCOC(c2nc(C(C)C)n[nH]2)C1 (stereo not drawn) | -2.61% |
| Fc1ccc(C(CNc2ccncn2)N2CCCC2)cc1 (stereo not drawn) | 45% |

| Compound | INHIBITION |
| --- | --- |
| Cc1cc(-c2cnn(CCNC(=O)Cc3ccccn3)c2C2CC2)on1 | 60.4% |
| O=C(c1cc(C2CC2)[nH]n1)N1CCN(Cc2ccncc2)CC1 | -0.113% |
| c1ccc(COC2CCN(c3cncc(-n4cccn4)n3)CC2)cc1 | 53.5% |
| CC(=O)N1CCc2[nH]cnc2C12CCN(C(=O)Cc1cccs1)CC2 | 61.5% |
| CN(C)S(=O)(=O)N1CCN(c2cc(-n3cccc3)ncn2)CC1 | 14.4% |
| COC(=O)N1CCC2(CC1)CC(c1ccccc1)CN(C)C2 (stereo not drawn) | 39.4% |
| CC(=O)NCCn1ccc(-c2ccccn2)n1 | -13% |
| CC(C)n1nc(CNc2ncccn2)c2c1CN(C)CC2 | -3.77% |
| NC(=O)C1CCN(c2ncc(-c3cnccn3)c([C@H]3CCCO3)n2)CC1 | -0.902% |
| CCN(CC)C(CNS(=O)(=O)c1ccc(C(=O)NC)cc1)c1ccco1 (stereo not drawn) | 12.6% |
| O=C(CN1CC(n2cccn2)C1)NCCc1ccc(F)cc1 | -19.4% |
| CCN(CC(C)C#N)C(=O)CNc1ccc(F)c(C)c1 (stereo not drawn) | -48.4% |
| Cc1nc(C)n(CC2CCCN2Cc2cc(-c3cccs3)on2)n1 (stereo not drawn) | 40.65% |
| O=C(NCC1CC1)c1cc2c(s1)CCN2C(=O)c1cccnc1 | -26.1% |
| C[C@@H]1CN(C(=O)C2(Cn3cccn3)CC2)C[C@@]1(O)C1CCC1 | 9.845% |
| CNC(=O)C1CCCCN1C(=O)Cc1csc(-c2ccc(C)o2)n1 (stereo not drawn) | -7.72% |
| CSc1ccc(-c2nc(CN3CCC(NC(C)=O)CC3)c(C)o2)cc1 | 5.51% |
| CCOC(=O)c1c(NC(=O)CN2CCN(C(C)=O)CC2)sc2c1CCC2 | 14.2% |
| CN(C)c1ccc(C(O)CNC(=O)NCCCc2ccccc2)cc1 (stereo not drawn) | 5.91% |
| CCC[C@@H]1CN(C(=O)c2ccccc2C(C)=O)C[C@H]1N(C)C | 8.92% |
| CC(=O)N1CCCC1c1ccc(CN2CCOCC2)cn1 (stereo not drawn) | 35.625% |
| Cc1ccc(NC(=O)NC(C)(C)c2noc(C)n2)cc1 | 13.6% |

| Compound | INHIBITION |
| --- | --- |
| CNCc1cc(F)ccc1Oc1ccc(F)cc1 | 29.3% |
| CC(C)Nc1ncnc2c1CCN(C(=O)Cc1cccs1)CC2 | 21.8% |
| CCCc1cc(CN(C)C2CCSCC2)n[nH]1 | 50.1% |
| O=C(NCc1ccccn1)[C@@H]1COC[C@H]2CN(C3CCOCC3)C[C@H]21 | 29.6% |
| Cc1cc(Br)cnc1NCCN1CCC(N(C)C)CC1 | 64% |
| CCc1ccc(S(=O)(=O)N2CCN(CCn3ccnc3)CC2)cc1 | 51.2% |
| Fc1ccccc1CC1CCN(Cc2ccccn2)CC1 | 45.2% |
| Cc1nn(C)c(C)c1C1CCCN1CC(=O)N(C)c1nccs1 (stereo not drawn) | 5.91% |
| CCn1nc(C)c2nnn(CC(=O)Nc3ccc(C)c(C)c3)c(=O)c21 | 11% |
| COCC(=O)N1CCOC(c2ccc(N(C)C)cn2)C1 (stereo not drawn) | 50.1% |
| CCN(CC)Cc1cn2c(n1)CN(C(=O)c1cc(C)on1)CC2 | 38.1% |
| CCn1cc(CN2C[C@@H]3CC[C@H]2CN(C(=O)c2cnccn2)C3)cn1 | 21.5% |
| CC(=O)Nc1ccc(Oc2ccc(CN3CCCC3)cc2F)cc1 | 45.1% |
| CS(=O)(=O)N1C[C@H]2CNC[C@@]2(C(=O)NCCCc2ccccc2)C1 | 73.5% |
| CCOC[C@@H]1CC[C@H]2[C@H](CCN2S(=O)(=O)Cc2ccccc2)O1 | 57.1% |
| CC(=O)NC1CCCN(C(=O)Nc2cnc3c(cnn3C(C)C)c2)C1 (stereo not drawn) | 4.31% |
| Cc1nn(C)c(C)c1C1CCCN1C(=O)c1cnc2onc(C)c2c1 (stereo not drawn) | -2.53% |
| OCCO[C@H]1C[C@@H](O)C12CCN(Cc1nc(C(F)(F)F)no1)CC2 | -17.8% |
| Cc1noc(C)c1-c1nc(N(C)CCN(C)C)ncc1-c1cnccn1 | 2.71% |
| Cc1cccc(S(=O)(=O)N2C[C@@H]3C[C@@H](c4nc(C)no4)O[C@@H]3C2)c1 | 49.4% |
| O=C(CCn1cccn1)N1CC[C@@H](c2ccc3ccccc3c2)[C@H](O)C1 | -28.9% |
| Cc1cc2n(n1)CCN(c1nc(N)nc3c1CCNCC3)C2 | 12.1% |

| Compound | INHIBITION |
| --- | --- |
| CN(Cc1ccncc1)C1COC2(CCN(Cc3nccn3C)CC2)C1 (stereo not drawn) | 73% |
| CCN(CC)c1ccc2ccc(C(=O)NC3CC3)cn12 | 24.6% |
| CN(CCCc1cnn(C)c1)Cc1cc2n(n1)CCNC2 | 52.6% |
| CCC1(CO)CCCN(C(=O)c2ccc(N3CCN(C)CC3)cc2)C1 (stereo not drawn) | 53.5% |
| CNC(=O)c1cn[nH]c1C1(C)CCCN(Cc2ccccn2)C1 (stereo not drawn) | 17.1% |
| Cc1ccc(CN[C@@H]2CO[C@H](CNS(=O)(=O)c3ccccc3)[C@H]2O)cc1 | 27.5% |
| Cc1ccc2nc(C3CCCN(Cc4ccccc4)C3)nc(O)c2c1 (stereo not drawn) | 30.8% |
| COC(=O)C(C)(C)NC(=O)c1cnc(C(C)(C)C)s1 | 25.1% |
| Cc1cc(C(=O)N2CCCC2c2noc(C)n2)[nH]n1 (stereo not drawn) | 38.5% |
| CC(C)NC(=O)NCC1(COc2cnccn2)C[C@@H](O)[C@@H](O)C1 (stereo partly drawn) | 45.2% |
| CC(C)CC(=O)N1CCCCC(NC(=O)CCc2cccnc2)C1 (stereo not drawn) | 34.4% |
| Cn1cccc1C(=O)N1CCn2cc(CNC(=O)CC3CC3)nc2C1 | 9.67% |
| Cc1sc(C(=O)NS(C)(=O)=O)cc1-c1ccc(F)cc1 | 32.7% |
| CCNc1nc(C(=O)N(C)Cc2nc(CC)no2)cs1 | 53.4% |
| CS(=O)(=O)N1CCCN(c2nccn3cnnc23)CC1 | -39.2% |
| CC(=O)N1CC(C(=O)NC(C)c2cnn(C)c2C)C1 (stereo not drawn) | 8.57% |
| CCCc1cncnc1N1CCC(NCc2ccc(O)cc2)CC1 | 29.9% |
| CN(C)C(=O)Cn1cc(C(=O)NCCc2ccc(Cl)cc2Cl)nn1 | -27.8% |
| CNc1ccnc(NCCC(=O)Nc2ccccc2OC)n1 | 49.7% |
| CCN1CCN(c2ccc(CNC(=O)c3sccc3C)cn2)CC1 | -23.8% |
| CC1c2ncc(COc3cccnc3)n2CCN1C(=O)C1=CCCCC1 (stereo not drawn) | -6.23% |
| CC(C)(C)c1cc(CNC(=O)c2cc(COc3ccccc3)[nH]n2)[nH]n1 | -47% |

| Compound | INHIBITION |
| --- | --- |
| CN(C)c1nc(NCCc2ccnn2C)ncc1F | 42.3% |
| Cc1nc(COC(=O)c2cccc3c2OCCO3)no1 | 70.1% |
| O=C(NCC1CCOCC1)[C@H]1C[C@@H]2CCN(Cc3ccccc3)C[C@H]2O1 | 32.2% |
| CCSc1cccc(NCc2cccnc2)c1 | 85.2% |
| Cc1nnc(CN(Cc2ccc3c(c2)OCO3)C2CCC(C)CC2)o1 (stereo not drawn) | -45.9% |
| CCNc1nnc(SC(C(=O)NCc2cccnc2)C(C)C)s1 (stereo not drawn) | -7.98% |
| O=C(c1cnc(NCc2sccc2Br)c(Cl)c1)N1CCCCC1 | 24.2% |
| CO[C@H]1CCN(c2nnc(C)s2)C[C@@H]1Cc1cccc(C)c1 | 24.9% |
| C/C(NC(=O)c1ccccn1)=C1\C(=O)C[C@@H]2[C@H]1C2(C)C | 9.41% |
| CN(C)CCO[C@@H]1CC[C@H]2[C@H]1OCCN2C(=O)CCc1ccccc1 | 5.65% |
| COc1ccc(Cl)cc1C(=O)NCCNc1cnccn1 | -21.8% |
| Cc1cccc(CN2CCC3(CC2)CC(c2cccnc2)C(=O)N3C)n1 (stereo not drawn) | 20.6% |
| Cc1nc[nH]c1-c1nccn1CCN1CCCC1=O | -4.95% |
| O=C(Cn1ccc2ccc(Cl)cc21)NCc1ccc(C(=O)O)cc1 | -6.42% |
| CCOC1CCCN(C(=O)c2cnc3c(cnn3C3CCCC3)c2)C1 (stereo not drawn) | 24% |
| CCC(C(=O)N(Cc1ccccn1)C1CCCCC1)n1cccn1 (stereo not drawn) | 72.1% |
| CCc1nnc(CN(C)C(=O)C(CC)n2c(CC)nc3ccccc32)o1 (stereo not drawn) | 52.7% |
| CCn1cnnc1CNC(=O)N(C)Cc1ccc2c(c1)OCCO2 | 30.2% |
| COCCN1C[C@@H]2CN(Cc3ccc(C)s3)CCC[C@]2(C(=O)O)C1 | 24.9% |
| Cn1nnc2c1CCN(Cc1ccco1)C2COCc1ccccc1 (stereo not drawn) | -48.4% |
